# Laboratory results from the supplement of paper PMC8728848.
# Only a selection was taken, and the strongest signals are over-represented in it overall.
# Columns and labels:
# Experiment in all cases: glycan array binding signal (z-score within array); higher = stronger binding
# Settings in all cases: glycan notation: IUPAC condensed, linker removed
# [1] = target: Fuc(a1-2)Gal(b1-3)GalNAc(b1-3)Gal(a1-4)Gal(b1-4)Glc
# Outline: (§1)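 The Consortium for Functional Glycomics database supplied 3228 glycan arrays, of which those lacking an available protein sequence were dropped. The binding signal, a within-array Z-score, was averaged across arrays of the same protein sequence and across linkers. Negative scores can be read as non-binding.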
# [2] = target: Fuc(a1-2)Gal(b1-3)GlcNAc(b1-3)[Neu5Ac(a2-6)Gal(b1-4)GlcNAc(b1-6)]Gal(b1-4)Glc
# Outline: as §1
# [3] = target: Fuc(a1-2)Gal(b1-4)GlcNAc(b1-2)Man(a1-3)[Fuc(a1-2)Gal(b1-4)GlcNAc(b1-2)Man(a1-6)]Man(b1-4)GlcNAc(b1-4)GlcNAc
# Outline: as §1
# [4] = target: Fuc(a1-2)[Gal(a1-3)]Gal(b1-4)GlcNAc
# Outline: as §1
# [5] = target: Fuc(a1-2)[Gal(a1-3)]Gal(b1-4)GlcNAc(b1-2)Man(a1-3)[Fuc(a1-2)[Gal(a1-3)]Gal(b1-4)GlcNAc(b1-2)Man(a1-6)]Man(b1-4)GlcNAc(b1-4)GlcNAc
# Outline: as §1
# [6] = target: Fuc(a1-2)[Gal(a1-3)]Gal(b1-4)GlcNAc(b1-2)Man(a1-3)[Fuc(a1-2)[Gal(a1-3)]Gal(b1-4)GlcNAc(b1-2)Man(a1-6)]Man(b1-4)GlcNAc(b1-4)[Fuc(a1-6)]GlcNAc
# Outline: as §1
# [7] = target: Fuc(a1-2)[GalNAc(a1-3)]Gal
# Outline: as §1
# [8] = target: Fuc(a1-2)[GalNAc(a1-3)]Gal(b1-3)GlcNAc(b1-2)Man(a1-3)[Fuc(a1-2)[GalNAc(a1-3)]Gal(b1-3)GlcNAc(b1-2)Man(a1-6)]Man(b1-4)GlcNAc(b1-4)GlcNAc
# Outline: as §1
# [9] = target: Fuc(a1-2)[GalNAc(a1-3)]Gal(b1-3)GlcNAc(b1-2)Man(a1-3)[Fuc(a1-2)[GalNAc(a1-3)]Gal(b1-3)GlcNAc(b1-2)Man(a1-6)]Man(b1-4)GlcNAc(b1-4)[Fuc(a1-6)]GlcNAc
# Outline: as §1
# [10] = target: Fuc(a1-2)[GalNAc(a1-3)]Gal(b1-4)GlcNAc(b1-2)Man(a1-3)[Fuc(a1-2)[GalNAc(a1-3)]Gal(b1-4)GlcNAc(b1-2)Man(a1-6)]Man(b1-4)GlcNAc(b1-4)GlcNAc
# Outline: as §1
# [11] = target: Fuc(a1-2)[GalNAc(b1-3)]Gal
# Outline: as §1
# [12] = target: Fuc(a1-3)[Gal(b1-4)]GlcNAc
# Outline: as §1
# [13] = target: Fuc(a1-3)[Gal(b1-4)]GlcNAc(b1-2)Man(a1-3)[Fuc(a1-3)[Gal(b1-4)]GlcNAc(b1-2)Man(a1-6)]Man(b1-4)GlcNAc(b1-4)GlcNAc
# Outline: as §1
# [14] = target: Fuc(a1-3)[Gal(b1-4)]GlcNAc(b1-3)Gal(b1-3)[Fuc(a1-4)]GlcNAc
# Outline: as §1
# [15] = target: Gal(a1-4)Gal(b1-4)GlcNAc
# Outline: as §1
# [16] = target: Gal(b1-3)GlcNAc
# Outline: as §1
# [17] = target: Gal(b1-3)GlcNAc(b1-2)Man(a1-3)[GlcNAc(b1-4)][Gal(b1-3)GlcNAc(b1-2)Man(a1-6)]Man(b1-4)GlcNAc(b1-4)GlcNAc
# Outline: as §1
# [18] = target: Gal(b1-3)GlcNAc(b1-3)Gal(b1-3)GlcNAc
# Outline: as §1
# [19] = target: Gal(b1-3)GlcNAc(b1-3)Gal(b1-4)GlcNAc(b1-2)[Gal(b1-3)GlcNAc(b1-3)Gal(b1-4)GlcNAc(b1-6)]Man(a1-6)[Gal(b1-3)GlcNAc(b1-3)Gal(b1-4)GlcNAc(b1-2)Man(a1-3)]Man(b1-4)GlcNAc(b1-4)[Fuc(a1-6)]GlcNAc
# Outline: as §1
# [20] = target: Gal(b1-3)GlcNAc(b1-3)Gal(b1-4)GlcNAc(b1-6)[Gal(b1-3)GlcNAc(b1-3)]Gal(b1-4)Glc
# Outline: as §1
# [21] = target: Gal(b1-3)GlcNAc(b1-3)Gal(b1-4)[Fuc(a1-3)]GlcNAc(b1-6)[Gal(b1-3)GlcNAc(b1-3)]Gal(b1-4)Glc
# Outline: as §1
# [22] = target: Gal(b1-3)[Fuc(a1-4)]GlcNAc(b1-6)GalNAc
# Outline: as §1
# [23] = target: Gal(b1-4)GlcNAc(b1-2)Man
# Outline: as §1
# [24] = target: Gal(b1-4)GlcNAc(b1-3)Gal(b1-4)GlcNAc(b1-3)Gal(b1-4)GlcNAc(b1-2)[Gal(b1-4)GlcNAc(b1-3)Gal(b1-4)GlcNAc(b1-3)Gal(b1-4)GlcNAc(b1-6)]Man(a1-6)[Gal(b1-4)GlcNAc(b1-3)Gal(b1-4)GlcNAc(b1-3)Gal(b1-4)GlcNAc(b1-2)Man(a1-3)]Man(b1-4)GlcNAc(b1-4)[Fuc(a1-6)]GlcNAc
# Outline: as §1
# [25] = target: Gal(b1-4)GlcNAc(b1-3)Gal(b1-4)GlcNAc(b1-3)Gal(b1-4)GlcNAc(b1-3)Gal(b1-4)GlcNAc(b1-2)[Gal(b1-4)GlcNAc(b1-3)Gal(b1-4)GlcNAc(b1-3)Gal(b1-4)GlcNAc(b1-3)Gal(b1-4)GlcNAc(b1-6)]Man(a1-6)[Gal(b1-4)GlcNAc(b1-3)Gal(b1-4)GlcNAc(b1-3)Gal(b1-4)GlcNAc(b1-3)Gal(b1-4)GlcNAc(b1-2)Man(a1-3)]Man(b1-4)GlcNAc(b1-4)[Fuc(a1-6)]GlcNAc
# Outline: as §1
# [26] = target: Gal(b1-4)GlcNAc(b1-3)Gal(b1-4)GlcNAc(b1-3)Gal(b1-4)GlcNAc(b1-3)Gal(b1-4)GlcNAc(b1-3)Gal(b1-4)GlcNAc(b1-2)[Gal(b1-4)GlcNAc(b1-3)Gal(b1-4)GlcNAc(b1-3)Gal(b1-4)GlcNAc(b1-3)Gal(b1-4)GlcNAc(b1-3)Gal(b1-4)GlcNAc(b1-6)]Man(a1-6)[Gal(b1-4)GlcNAc(b1-3)Gal(b1-4)GlcNAc(b1-3)Gal(b1-4)GlcNAc(b1-3)Gal(b1-4)GlcNAc(b1-3)Gal(b1-4)GlcNAc(b1-2)Man(a1-3)]Man(b1-4)GlcNAc(b1-4)[Fuc(a1-6)]GlcNAc
# Outline: as §1
# [27] = target: Gal(b1-4)GlcNAc(b1-3)Gal(b1-4)[Fuc(a1-3)]GlcNAc(b1-3)Gal(b1-4)[Fuc(a1-3)]GlcNAc
# Outline: as §1
# [28] = target: Gal(b1-4)GlcNAc(b1-3)[Gal(b1-4)GlcNAc(b1-6)]Gal(b1-4)GlcNAc
# Outline: as §1
# [29] = target: Gal(b1-4)GlcNAc(b1-6)GalNAc
# Outline: as §1
# [30] = target: Gal(b1-4)GlcNAc(b1-6)[Gal(b1-3)]GalNAc
# Outline: as §1
# [31] = target: Gal3S(b1-4)Glc6S
# Outline: as §1
# [32] = target: GalNAc(a1-3)Gal
# Outline: as §1
# [33] = target: GalNAc(b1-3)Gal(a1-4)Gal(b1-4)GlcNAc
# Outline: as §1
# [34] = target: GalNAc(b1-4)Gal(b1-4)Glc
# Outline: as §1
# [35] = target: GalNAc3S(b1-4)GlcNAc3S
# Outline: as §1
# [36] = target: GlcA(b1-3)Gal
# Outline: as §1
# [37] = target: GlcNAc(a1-4)Gal(b1-4)GlcNAc(b1-3)Gal(b1-4)Glc
# Outline: as §1
# [38] = target: GlcNAc(a1-4)Gal(b1-4)GlcNAc(b1-3)Gal(b1-4)[Fuc(a1-3)]GlcNAc(b1-3)Gal(b1-4)[Fuc(a1-3)]GlcNAc
# Outline: as §1
# [39] = target: GlcNAc(b1-3)Gal(b1-4)GlcNAc(b1-2)Man(a1-3)[GlcNAc(b1-3)Gal(b1-4)GlcNAc(b1-2)Man(a1-6)]Man(b1-4)GlcNAc(b1-4)[Fuc(a1-6)]GlcNAc
# Outline: as §1
# [40] = target: GlcNAc(b1-3)Gal(b1-4)GlcNAc(b1-3)Gal(b1-4)GlcNAc(b1-3)Gal(b1-4)GlcNAc(b1-2)Man(a1-3)[GlcNAc(b1-3)Gal(b1-4)GlcNAc(b1-3)Gal(b1-4)GlcNAc(b1-3)Gal(b1-4)GlcNAc(b1-2)Man(a1-6)]Man(b1-4)GlcNAc(b1-4)GlcNAc
# Outline: as §1
# [41] = target: GlcNAc(b1-3)Gal(b1-4)GlcNAc(b1-6)[Gal(b1-3)]GalNAc
# Outline: as §1
# [42] = target: GlcNAc(b1-4)Gal(b1-4)GlcNAc
# Outline: as §1
# [43] = target: Kdn(a2-3)Gal(b1-3)GalNAc
# Outline: as §1
# [44] = target: Man(a1-2)Man(a1-2)Man(a1-3)Man
# Outline: as §1
# [45] = target: Man(a1-3)[Man(a1-6)]Man(a1-6)[Man(a1-3)]Man(b1-4)GlcNAc(b1-4)GlcNAc
# Outline: as §1
# [46] = target: Neu5Ac(a2-3)Gal(b1-3)GlcNAc(b1-3)Gal(b1-3)GlcNAc
# Outline: as §1
# [47] = target: Neu5Ac(a2-3)Gal(b1-3)[Fuc(a1-4)]GlcNAc(b1-3)Gal(b1-4)[Fuc(a1-3)]GlcNAc
# Outline: as §1
# [48] = target: Neu5Ac(a2-3)Gal(b1-4)Glc
# Outline: as §1
# [49] = target: Neu5Ac(a2-3)Gal(b1-4)GlcNAc(b1-3)Gal(b1-4)GlcNAc(b1-3)Gal(b1-4)GlcNAc
# Outline: as §1
# [50] = target: Neu5Ac(a2-3)Gal(b1-4)GlcNAc(b1-3)[Neu5Ac(a2-3)Gal(b1-4)GlcNAc(b1-6)]GalNAc
# Outline: as §1
binder,measurement,setting,value
PX9937F-bfa-516-16-516 (Bacteroides fragilis) (protein) LDIDPTSSIADSNYWKTEAQFSTFNVGLHALLRECSFNFFLLGEPRADIYGDVPFGGEATQGMERLPFNTINKENTGISNFAGMYKVINQINLMIAKTKETTVLSEAGKNYYLGEAYGMRAYLYFHLLRSWGDVILYLDYTNGASLDLSNLSKAASPAEEVMKQIKEDITASEKGFGSDYSFKYGRYYWSMAATQMLKGEVYLWSGRQMGGGTADYTTAKTALQSIVSNANVSLQDDFSKVFAYNNKDNSEIIFSIRNAKDEYNMWDDRFRQNLVPQQAYMTSTYCNKEGVSFKDLPEGQLNGLIRLQIRYDLYNKAFRDGDTRKDASMTAVYQKQQDGTVKYIAPFCNKYQGVLLDGASQRSFLNDYPIYRYADCLLLLAEAKALLGEDPTAEINQVRERAYGKEFFEANKATLAYPNDKGDFYTDNKYMSGDEDPLEAILKERMREFMFEGKRWYDLRLLGADYVTKRTSAVATRLLWPINESVLTDNPALKQTPGYQN,glycan array binding signal (z-score),[1],0.493
same,glycan array binding signal (z-score),[2],-0.097
same,glycan array binding signal (z-score),[3],-0.256
same,glycan array binding signal (z-score),[4],-0.012
same,glycan array binding signal (z-score),[5],1.48
same,glycan array binding signal (z-score),[6],-0.006
same,glycan array binding signal (z-score),[7],-0.222
same,glycan array binding signal (z-score),[8],-0.141
same,glycan array binding signal (z-score),[9],-0.135
same,glycan array binding signal (z-score),[10],2.69
same,glycan array binding signal (z-score),[11],1.64
same,glycan array binding signal (z-score),[12],-0.071
same,glycan array binding signal (z-score),[13],-0.045
same,glycan array binding signal (z-score),[14],-0.161
same,glycan array binding signal (z-score),[15],-0.077
same,glycan array binding signal (z-score),[16],-0.207
same,glycan array binding signal (z-score),[17],0.179
same,glycan array binding signal (z-score),[18],-0.041
same,glycan array binding signal (z-score),[19],7.79
same,glycan array binding signal (z-score),[20],-0.142
same,glycan array binding signal (z-score),[21],-0.388
same,glycan array binding signal (z-score),[22],1.88
same,glycan array binding signal (z-score),[23],-0.006
same,glycan array binding signal (z-score),[24],4.38
same,glycan array binding signal (z-score),[25],3.95
same,glycan array binding signal (z-score),[26],20.8
same,glycan array binding signal (z-score),[27],-0.12
same,glycan array binding signal (z-score),[28],-0.235
same,glycan array binding signal (z-score),[29],0.084
same,glycan array binding signal (z-score),[30],0.054
same,glycan array binding signal (z-score),[31],-0.009
same,glycan array binding signal (z-score),[32],0.114
same,glycan array binding signal (z-score),[33],1.48
same,glycan array binding signal (z-score),[34],1.77
same,glycan array binding signal (z-score),[35],-0.23
same,glycan array binding signal (z-score),[36],-0.361
same,glycan array binding signal (z-score),[37],-0.323
same,glycan array binding signal (z-score),[38],0.511
same,glycan array binding signal (z-score),[39],1.82
same,glycan array binding signal (z-score),[40],0.988
same,glycan array binding signal (z-score),[41],-0.127
same,glycan array binding signal (z-score),[42],-0.271
same,glycan array binding signal (z-score),[43],-0.345
same,glycan array binding signal (z-score),[44],-0.273
same,glycan array binding signal (z-score),[45],0.247
same,glycan array binding signal (z-score),[46],-0.249
same,glycan array binding signal (z-score),[47],-0.15
same,glycan array binding signal (z-score),[48],-0.325
same,glycan array binding signal (z-score),[49],-0.282
same,glycan array binding signal (z-score),[50],-0.202
